Screening data from PubChem.
Shown are actives, neighbours in structure and some others; about 19% of the full set was active somewhere.
KB-3-1 tox – kills parental KB-3-1 adenocarcinoma cells. AID 1347075. 1.4% of 400,000 active. Potency, µM (highest dose often 46.1 µM), most hits filed as cytotoxic. KB-3-1 viability, CellTiter-Glo ATP luminescence, 72 h; also: nearly all actives have a fitted effect of over 60% in size
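KB-3-1 parental drug-naive adenocarcinoma cells in DMEM/10% FBS, incubated 72 h at 37 C with pin-transferred compounds across a concentration series. Viability by CellTiter-Glo luminescence; concentration-response curves fitted after normalization.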
HT1080NT lethal – kills 2HG-producing HT-1080-NT fibrosarcoma cells | HT-1080-NT fibrosarcoma viability, CellTiter-Glo ATP luminescence, 48 h | Potency, µM (series often up to 46.1 µM), usual class: cytotoxic | 1.6% of 360,000 active | AID 686970;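 also: NT is the 2HG producing partner of a matched IDH1 knockdown line; nearly all actives have a fitted effect of over 55% in size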
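HT-1080-NT fibrosarcoma cells (2HG-overproducing), 750 cells/well in RPMI with 5% FBS, dosed after 2 h and incubated 48 h at 37C. CellTiter-Glo luminescence normalized to DMSO and no-cell wells; concentration-response curves fitted and classed.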
HT1080 IDH1KD tx – kills HT-1080 cells with IDH1 knockdown; 2% of 360,000 active; Potency, µM (series often up to 46.1 µM), actives largely listed as cytotoxic; HT-1080 IDH1 knockdown viability, ATP luminescence, 48 h
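IDH1KD HT-1080 cells, 750/well, RPMI + 5% FBS; compound pinned after 2 h settling; 48 h, 37 °C; CellTiter-Glo luminescence; % activity normalised to DMSO and no-cell wells; curves fitted, classed by r2 and efficacy.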
TDP1 cell CPT – growth inhibition of DT40 Tdp1-/-;hTDP1 cells with camptothecin (screen for TDP1 inhibitors). chicken DT40 Tdp1-/-;hTDP1 cells + 20 nM CPT, ATP luminescence, 48 h. Potency, µM (doses to about 46.2 µM), actives largely listed as inhibitors. 12% of 420,000 active; also: nearly all actives have a fitted effect of over 55% in size
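Chicken DT40 Tdp1-/- cells complemented with human TDP1, 400 cells/well, exposed to compounds plus 20 nM camptothecin for at least 48 h at 37 C; viability read as ATP content by CellTiter-Glo luminescence.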
KB-V1 cytotox – kills drug-selected multidrug resistant KB-V1 cells; KB-V1 MDR cells viability, CellTiter-Glo, 72 h; Potency, µM (top dose mostly 46.1 µM), actives largely listed as cytotoxic; 3.4% of 400,000 active; AID 1347076; also: nearly all actives have a fitted effect of over 60% in size
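KB-V1, DMEM (no phenol red) + 10% FBS; cpd pin-transferred, titration series; 72 h, 37 degrees C; CellTiter-Glo, luminescence. Data normalized, curve-fit.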
TDP1 cell noCPT – qHTS for Inhibitors of human tyrosyl-DNA phosphodiesterase 1 (TDP1): qHTS in cells in absence of CPT | Potency, µM (doses to about 46.2 µM), most hits filed as inhibitors | DT40 Tdp1-/- hTDP1 cells, no CPT, ATP luminescence, 48 h | 15% of 420,000 active; also: nearly all actives have a fitted effect of over 55% in size
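Growth kinetics read by CellTiter-Glo luminescence after ≥48 hr at 37 °C. Cells: DT40 Tdp1-/- stably carrying human TDP1, 400 per well, compound exposure in the absence of CPT (DMSO vehicle).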
A number is an active result; . = inactive; ? = inconclusive; / = no result given; ! = a repeat was not active. Calls follow the shape of the dose curve; as a rule, active = well fitted curve in the direction sought with a large enough effect; inconclusive = small, poorly fitted or top-dose-only effect, or another doubt; inactive = no such curve, though single readings can be large; an effect the other way counts as inactive or inconclusive.

SMILES | KB-3-1 tox | HT1080NT lethal | HT1080 IDH1KD tx | TDP1 cell CPT | KB-V1 cytotox | TDP1 cell noCPT
CSc1cccc(CNC(=O)C2CCC(=O)N(Cc3cccc(C(F)(F)F)c3)C2)c1 (stereo not given) | . | . | . | ? | . | .
O=c1c2ccccc2nc(-c2cccs2)n1-c1ccccc1 | . | . | . | ? | ? | 23.1µM
CCCCC/C=C\C/C=C\C/C=C\C/C=C\CCCC(=O)O | / | / | / | 29.9µM! | / | 23.7µM!
COC(=O)C1=C(c2ccccc2)C[C@@H]2CC[C@H]1N2C(=O)N1CCCC1 | . | . | . | ? | . | 16.4µM
O=C1NC(=O)C(=Cc2ccccc2OCCOc2ccc([N+](=O)[O-])cc2)C(=O)N1 | . | ? | 18.4µM | ? | . | ?
CCN(CC)C(C)C(=O)c1ccccc1 (stereo not given) | / | / | / | . | / | .
COc1ccc(/C=C/C=C2C(=O)NC(=S)NC2=O)cc1 | ? | . | . | 3.26µM | ? | 3.26µM
CCCCn1c(=O)c(C=Nc2cccnc2Cl)c(O)n(CCCCl)c1=O | . | . | . | . | . | .
CNc1ccccc1C(=O)O | / | / | / | . | / | .
CN1CC[C@@]2(CCCN(C(=O)Oc3ccccc3)C2)C1 | / | / | / | . | / | .
COc1ccccc1-c1nn2c(=O)cc(CN3CCN(C(=O)Nc4ccc(C)cc4Cl)CC3)nc2s1 | ? | / | / | 14.6µM | ? | 6.51µM
CN1CC[C@@]2(CCCN(C(=O)c3ccncc3)C2)C1 | / | / | / | . | / | .
Cc1oc(-c2ccc(Cl)cc2)nc1CN1C(=O)CN=C(c2ccccc2)c2ccccc21 | . | / | / | ? | . | 15µM
NC(=S)c1cn(C2OC(CO)C(O)C2O)c2ncnc(N)c12 (stereo not given) | ? | ? | 1.3µM | 0.13µM | . | 0.16µM
CN(C)c1ccc(C(O)P(=O)(OC2CCCCC2)OC2CCCCC2)cc1 (stereo not given) | ? | . | . | ? | . | .
Cc1nc2ccccc2c(=O)n1-c1ccc(Cl)c(Cl)c1 | . | . | . | ? | . | ?
Fc1ccc(C[n+]2c(-c3ccccc3)cc(-c3ccccc3)cc2-c2ccccc2)cc1 | 16.4µM | 16.4µM | 18.4µM | 1.16µM | . | 0.581µM
COc1nc(C)nc(Cl)c1NC1=NCCN1 | . | ? | . | . | . | .
O=C1NCN(c2ccccc2)C12CCN(C(CCc1ccccc1)c1nnnn1C1CCCCC1)CC2 (stereo not given) | ? | ? | 25.9µM | ? | ? | ?
CCOc1cc2c(cc1OCC)-n1cccc1C(c1cc(OC)ccc1F)NC2 (stereo not given) | . | . | . | 18.4µM | . | 16.4µM
Cc1ccc(C(C)(C)NC(=O)C2CCC(=O)N(C3CCCCCC3)C2)cc1 (stereo not given) | . | . | . | ? | . | .
Cc1ccc(-n2c(C)nc3cc(Cl)ccc3c2=O)nc1 | . | . | . | . | . | .
CCC(=NCc1ccc2c(c1)OCO2)c1c(O)n(C)c(=O)n(C)c1=O | 14.6µM | . | . | ? | . | 20.6µM
COC(=O)CN1C(=O)CN=C(c2ccccc2Cl)c2cc(Br)ccc21 | . | . | . | . | . | ?
CCOc1ccccc1N1C(=O)CC(=O)NC1=O | . | . | . | . | . | .
COc1cccc(N(C(C)=O)C2=NCCCS2)c1 | . | . | . | . | . | .
O=C(NN=Cc1ccc(N(CCCl)CCCl)cc1)c1cc(=O)[nH]c(=O)[nH]1 | . | . | . | ? | . | ?
